# Columns and labels:
# Assay in all cases: DAPPL (digital affinity profiling via proximity ligation, sequencing); 10 mM Tris-HCl pH 7.5, 50 mM NaCl, 1 mM DTT, 4% glycerol, room temperature, 30 min; GST-TFs on glutathione beads, 16-mer random dsDNA library, 0.1% formaldehyde crosslink after washing; high values mean tight binding
# Conditions in all cases: protein: recombinant; tags: N-terminal GST; dsDNA, one strand shown
# FLI1 = molecular target: T1, FLI1 (Homo sapiens, UniProt Q01543 1-452)
# T1 sequence: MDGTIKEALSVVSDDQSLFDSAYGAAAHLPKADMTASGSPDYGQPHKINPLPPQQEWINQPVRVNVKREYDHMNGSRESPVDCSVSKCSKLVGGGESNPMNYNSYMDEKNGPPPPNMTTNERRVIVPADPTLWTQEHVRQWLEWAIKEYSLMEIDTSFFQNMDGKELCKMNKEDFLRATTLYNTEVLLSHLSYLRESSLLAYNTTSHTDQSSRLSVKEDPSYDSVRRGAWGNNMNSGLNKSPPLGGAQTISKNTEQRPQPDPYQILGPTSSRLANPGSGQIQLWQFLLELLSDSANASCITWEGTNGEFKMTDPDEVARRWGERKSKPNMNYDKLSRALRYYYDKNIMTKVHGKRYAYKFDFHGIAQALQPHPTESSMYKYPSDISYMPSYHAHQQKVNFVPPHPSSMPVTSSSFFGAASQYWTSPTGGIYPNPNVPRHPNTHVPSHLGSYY
# Procedure, shortened: (§1)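 Human transcription factors fused to GST were expressed in yeast, captured on glutathione beads, given DNA barcodes and pooled with a GST-only negative control. Pools were incubated with 200 nmole of a 16-mer random double-stranded DNA library in Tris/NaCl/DTT/glycerol buffer at room temperature for 30 min. They were then washed, crosslinked with 0.1% formaldehyde, proximity-ligated (BsaI/T4 ligase, 1 h, 37 °C), PCR-amplified and sequenced on an Illumina NextSeq500. Binding signal is each 6-mer's read frequency for a factor divided by its frequency for the GST control.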
# ELK1 = molecular target: T2, ELK1 (Homo sapiens, UniProt P19419 1-428)
# T2 sequence: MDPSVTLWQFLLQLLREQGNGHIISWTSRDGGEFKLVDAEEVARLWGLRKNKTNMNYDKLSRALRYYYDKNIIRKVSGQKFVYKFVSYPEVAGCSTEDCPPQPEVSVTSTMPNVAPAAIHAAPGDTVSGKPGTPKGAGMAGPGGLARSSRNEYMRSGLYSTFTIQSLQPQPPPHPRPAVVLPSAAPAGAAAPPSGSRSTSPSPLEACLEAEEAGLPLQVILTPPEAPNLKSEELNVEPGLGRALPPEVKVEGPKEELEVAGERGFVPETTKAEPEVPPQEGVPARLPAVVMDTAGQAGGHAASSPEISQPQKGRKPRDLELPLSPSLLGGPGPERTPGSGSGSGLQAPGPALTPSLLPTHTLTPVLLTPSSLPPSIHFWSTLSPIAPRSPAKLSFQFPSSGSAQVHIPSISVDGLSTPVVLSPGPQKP
# Procedure, shortened: as §1
# GABPA = molecular target: T3, GABPA (Homo sapiens, UniProt Q06546 1-454)
# T3 sequence: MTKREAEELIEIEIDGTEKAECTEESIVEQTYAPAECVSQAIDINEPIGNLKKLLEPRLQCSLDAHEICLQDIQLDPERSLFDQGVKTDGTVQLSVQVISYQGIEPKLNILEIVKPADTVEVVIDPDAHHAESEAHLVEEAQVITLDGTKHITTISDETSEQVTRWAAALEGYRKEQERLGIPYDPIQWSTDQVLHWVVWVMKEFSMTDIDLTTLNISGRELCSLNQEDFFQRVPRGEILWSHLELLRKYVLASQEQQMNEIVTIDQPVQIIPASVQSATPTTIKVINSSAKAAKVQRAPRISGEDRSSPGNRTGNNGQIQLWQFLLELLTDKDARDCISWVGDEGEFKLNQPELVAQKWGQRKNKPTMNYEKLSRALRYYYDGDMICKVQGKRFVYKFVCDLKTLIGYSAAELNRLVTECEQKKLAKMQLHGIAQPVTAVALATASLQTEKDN
# Procedure, shortened: as §1
# ERG = molecular target: T4, ERG (Homo sapiens, UniProt P11308 1-479)
# T4 sequence: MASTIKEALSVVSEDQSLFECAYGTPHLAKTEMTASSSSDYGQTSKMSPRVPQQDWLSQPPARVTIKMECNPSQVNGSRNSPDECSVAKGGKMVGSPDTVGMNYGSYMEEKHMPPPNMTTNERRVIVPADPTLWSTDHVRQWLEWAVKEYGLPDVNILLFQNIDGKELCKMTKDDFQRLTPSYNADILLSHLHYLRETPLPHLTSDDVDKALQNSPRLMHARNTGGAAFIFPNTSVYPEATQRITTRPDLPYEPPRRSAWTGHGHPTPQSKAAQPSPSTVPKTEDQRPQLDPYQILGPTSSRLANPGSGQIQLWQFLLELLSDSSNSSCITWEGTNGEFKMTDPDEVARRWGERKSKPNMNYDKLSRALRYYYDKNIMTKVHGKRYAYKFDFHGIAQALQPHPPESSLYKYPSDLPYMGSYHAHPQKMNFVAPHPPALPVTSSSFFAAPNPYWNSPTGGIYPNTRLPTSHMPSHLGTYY
# Procedure, shortened: as §1
# ELF1 = ELF1 (Homo sapiens, UniProt P32519 1-619)
# ELF1, sequence (P32519 whole entry): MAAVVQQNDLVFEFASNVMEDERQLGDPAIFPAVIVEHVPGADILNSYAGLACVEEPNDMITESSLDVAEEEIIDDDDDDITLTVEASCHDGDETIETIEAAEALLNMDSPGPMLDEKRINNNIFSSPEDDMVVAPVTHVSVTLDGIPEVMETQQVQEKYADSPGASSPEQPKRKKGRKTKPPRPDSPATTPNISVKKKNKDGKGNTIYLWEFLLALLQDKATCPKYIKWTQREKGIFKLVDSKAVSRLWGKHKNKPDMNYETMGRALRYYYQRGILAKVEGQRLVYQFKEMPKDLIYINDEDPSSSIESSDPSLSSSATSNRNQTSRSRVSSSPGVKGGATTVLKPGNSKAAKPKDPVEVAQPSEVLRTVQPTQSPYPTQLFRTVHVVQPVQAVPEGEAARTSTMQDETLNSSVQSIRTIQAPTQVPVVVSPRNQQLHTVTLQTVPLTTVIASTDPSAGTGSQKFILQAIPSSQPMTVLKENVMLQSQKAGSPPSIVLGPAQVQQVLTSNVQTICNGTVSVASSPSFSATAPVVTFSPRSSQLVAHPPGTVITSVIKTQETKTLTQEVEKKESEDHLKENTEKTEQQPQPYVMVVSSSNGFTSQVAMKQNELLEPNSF
# Procedure, shortened: as §1
# EHF = molecular target: T5, EHF (Homo sapiens, UniProt Q9NZC4 1-300)
# T5 sequence: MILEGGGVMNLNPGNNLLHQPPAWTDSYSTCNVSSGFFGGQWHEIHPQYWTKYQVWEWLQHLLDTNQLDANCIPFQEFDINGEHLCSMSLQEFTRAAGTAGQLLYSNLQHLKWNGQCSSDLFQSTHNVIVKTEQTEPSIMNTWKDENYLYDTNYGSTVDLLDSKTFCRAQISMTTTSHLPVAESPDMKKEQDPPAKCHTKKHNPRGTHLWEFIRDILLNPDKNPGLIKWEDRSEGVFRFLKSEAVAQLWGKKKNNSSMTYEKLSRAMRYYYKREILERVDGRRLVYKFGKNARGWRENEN
# Procedure, shortened: as §1
# SPI1 = SPI1 (Homo sapiens, UniProt P17947 1-270)
# Procedure, shortened: as §1
# SPIB = SPIB (Homo sapiens, UniProt Q01892 1-262)
# SPIB, sequence (Q01892 whole entry): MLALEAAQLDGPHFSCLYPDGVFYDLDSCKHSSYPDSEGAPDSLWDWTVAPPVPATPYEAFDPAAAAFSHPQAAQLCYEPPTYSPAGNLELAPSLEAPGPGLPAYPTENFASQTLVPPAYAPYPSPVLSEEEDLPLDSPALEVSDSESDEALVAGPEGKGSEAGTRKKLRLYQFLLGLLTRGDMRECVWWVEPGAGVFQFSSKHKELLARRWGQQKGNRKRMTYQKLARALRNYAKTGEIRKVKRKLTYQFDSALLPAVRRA
# Procedure, shortened: as §1
# ELK3 = molecular target: T6, ELK3 (Homo sapiens, UniProt P41970 1-407)
# T6 sequence: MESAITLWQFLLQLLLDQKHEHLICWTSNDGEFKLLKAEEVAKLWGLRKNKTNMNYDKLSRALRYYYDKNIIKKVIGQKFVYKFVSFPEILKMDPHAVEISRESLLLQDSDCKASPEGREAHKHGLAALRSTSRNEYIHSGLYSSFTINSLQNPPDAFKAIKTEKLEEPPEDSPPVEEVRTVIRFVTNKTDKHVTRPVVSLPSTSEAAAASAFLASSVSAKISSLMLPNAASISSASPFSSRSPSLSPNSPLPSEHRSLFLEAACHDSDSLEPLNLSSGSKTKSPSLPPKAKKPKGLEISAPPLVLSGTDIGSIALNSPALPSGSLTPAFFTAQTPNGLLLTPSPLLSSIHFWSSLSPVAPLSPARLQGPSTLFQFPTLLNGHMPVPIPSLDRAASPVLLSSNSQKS
# Procedure, shortened: as §1
Sequence,binding signal (FLI1),binding signal (ELK1),binding signal (GABPA),binding signal (ERG),binding signal (ELF1),binding signal (EHF),binding signal (SPI1),binding signal (SPIB),binding signal (ELK3)
TCGTTC,"1.17 fold enrichment (6-mer frequency, TF over GST control)","1.15 fold enrichment (6-mer frequency, TF over GST control)","1.33 fold enrichment (6-mer frequency, TF over GST control)","1.27 fold enrichment (6-mer frequency, TF over GST control)","1.15 fold enrichment (6-mer frequency, TF over GST control)","1.23 fold enrichment (6-mer frequency, TF over GST control)","1.17 fold enrichment (6-mer frequency, TF over GST control)","1.23 fold enrichment (6-mer frequency, TF over GST control)","1.23 fold enrichment (6-mer frequency, TF over GST control)"
GTTCCG,"1.81 fold enrichment (6-mer frequency, TF over GST control)","2.02 fold enrichment (6-mer frequency, TF over GST control)","1.64 fold enrichment (6-mer frequency, TF over GST control)","1.95 fold enrichment (6-mer frequency, TF over GST control)","1.78 fold enrichment (6-mer frequency, TF over GST control)","2.05 fold enrichment (6-mer frequency, TF over GST control)","2.19 fold enrichment (6-mer frequency, TF over GST control)","2.15 fold enrichment (6-mer frequency, TF over GST control)","1.71 fold enrichment (6-mer frequency, TF over GST control)"
CCCCGC,"1.12 fold enrichment (6-mer frequency, TF over GST control)","1.19 fold enrichment (6-mer frequency, TF over GST control)","1.2 fold enrichment (6-mer frequency, TF over GST control)","1.19 fold enrichment (6-mer frequency, TF over GST control)","1.27 fold enrichment (6-mer frequency, TF over GST control)","1.26 fold enrichment (6-mer frequency, TF over GST control)","1.11 fold enrichment (6-mer frequency, TF over GST control)","1.19 fold enrichment (6-mer frequency, TF over GST control)","1.06 fold enrichment (6-mer frequency, TF over GST control)"
CTTACA,"1.28 fold enrichment (6-mer frequency, TF over GST control)","1.3 fold enrichment (6-mer frequency, TF over GST control)","1.32 fold enrichment (6-mer frequency, TF over GST control)","1.21 fold enrichment (6-mer frequency, TF over GST control)","1.24 fold enrichment (6-mer frequency, TF over GST control)","1.33 fold enrichment (6-mer frequency, TF over GST control)","1.22 fold enrichment (6-mer frequency, TF over GST control)","1.21 fold enrichment (6-mer frequency, TF over GST control)","1.24 fold enrichment (6-mer frequency, TF over GST control)"
GGACAT,"1.19 fold enrichment (6-mer frequency, TF over GST control)","1.19 fold enrichment (6-mer frequency, TF over GST control)","1.24 fold enrichment (6-mer frequency, TF over GST control)","1.24 fold enrichment (6-mer frequency, TF over GST control)","1.19 fold enrichment (6-mer frequency, TF over GST control)","1.19 fold enrichment (6-mer frequency, TF over GST control)","1.13 fold enrichment (6-mer frequency, TF over GST control)","1.14 fold enrichment (6-mer frequency, TF over GST control)","1.19 fold enrichment (6-mer frequency, TF over GST control)"
TCTAAC,"1.18 fold enrichment (6-mer frequency, TF over GST control)","1.28 fold enrichment (6-mer frequency, TF over GST control)","1.16 fold enrichment (6-mer frequency, TF over GST control)","1.22 fold enrichment (6-mer frequency, TF over GST control)","1.21 fold enrichment (6-mer frequency, TF over GST control)","1.16 fold enrichment (6-mer frequency, TF over GST control)","1.13 fold enrichment (6-mer frequency, TF over GST control)","1.19 fold enrichment (6-mer frequency, TF over GST control)","1.16 fold enrichment (6-mer frequency, TF over GST control)"
GTACCT,"1.36 fold enrichment (6-mer frequency, TF over GST control)","1.16 fold enrichment (6-mer frequency, TF over GST control)","1.26 fold enrichment (6-mer frequency, TF over GST control)","1.16 fold enrichment (6-mer frequency, TF over GST control)","1.22 fold enrichment (6-mer frequency, TF over GST control)","1.29 fold enrichment (6-mer frequency, TF over GST control)","1.12 fold enrichment (6-mer frequency, TF over GST control)","1.18 fold enrichment (6-mer frequency, TF over GST control)","1.1 fold enrichment (6-mer frequency, TF over GST control)"
AAGCTG,"1.21 fold enrichment (6-mer frequency, TF over GST control)","1.24 fold enrichment (6-mer frequency, TF over GST control)","1.16 fold enrichment (6-mer frequency, TF over GST control)","1.13 fold enrichment (6-mer frequency, TF over GST control)","1.16 fold enrichment (6-mer frequency, TF over GST control)","1.08 fold enrichment (6-mer frequency, TF over GST control)","1.03 fold enrichment (6-mer frequency, TF over GST control)","1.14 fold enrichment (6-mer frequency, TF over GST control)","1.08 fold enrichment (6-mer frequency, TF over GST control)"

# From paper PMC7862700, “An all-to-all approach to the identification of sequence-specific readers for epigenetic DNA modifications on cytosine”
